From the supplement of paper PMC7156485

System: TDF
Assay: cell number relative to DMSO (% of DMSO); higher = more cells (less growth inhibition / toxicity)
Conditions: concentration: 10 µM; 24 h
In short: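 Cell number or H1.0 nuclear intensity appears as percent of the plate control, based on the median of replicates. Measurements came from HCC1569 and TDF cells exposed in triplicate to compounds at 10 µM for 24 h at 37 °C, then imaged in six fields per well at ×10. Positional effects were smoothed out of HCC1569 values.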
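Note: TDF denotes transformed human dermal fibroblasts of mesenchymal origin.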

SMILES	cell number
O=[N+]([O-])c1ncc[nH]1 [Azomycin]	92.6
CC(N)Cc1c[nH]c2ccc(O)cc12.O=C(O)C=CC(=O)O (stereo not drawn) [alpha-Methyl-5-hydroxytryptamine maleate]	104
C[N+]1(C)C2CC(OC(=O)C(CO)c3ccccc3)CC1C1OC12.[Br-] (single isomer, unassigned; (-)) [(-)-Scopolamine methyl bromide]	98.8
COc1cc(C=C(C#N)C#N)cc(O)c1O [Tyrphostin AG 34]	97.9
COc1ccc2c(c[n+](C)c3c4cc5c(cc4ccc23)OCO5)c1OC.[Cl-] [Chelerythrine chloride]	0.93
CC(NC(C)(C)C)C(=O)c1cccc(Cl)c1.Cl (stereo unspecified) [Bupropion hydrochloride]	109
C/C(Nc1ccccc1)=C1\C(=O)NC(Cc2ccccc2)C1=O (stereo unspecified) [(3E)-3-(1-anilinoethylidene)-5-benzyl-2,4-pyrrolidinedione]	7.27
CC(C)C1(NC(=O)C2CC3c4cccc5[nH]cc(c45)CC3N(C)C2)OC2(O)C3CCCN3C(=O)C(Cc3ccccc3)N2C1=O (stereo unspecified) [Dihydroergocristine]	100
OC1CN2CCC(O)C2C(O)C1O (stereo unspecified) [Castanospermine]	104
Cc1cc(C2CCCN2C)on1 (stereo unspecified)	102
CC(C)NCC(O)c1ccc(N)c(C#N)c1 (stereo unspecified) [Cimaterol]	108
NNC(=O)c1ccc(O)cc1 [4-Hydroxybenzhydrazide]	100
CCCCCCCCCCCCCCCC(=O)OCC(COP(=O)([O-])OCC[N+](C)(C)C)OC(C)=O (stereo unspecified)	102
CCCN(CCC)C(=O)Cc1c(-c2ccc(Cl)cc2)nc2ccc(Cl)cn12	93.7
Br.CCCN(CCC)CCc1ccc(O)c(O)c1 [Dipropyldopamine hydrobromide]	104
COc1ccc2c(c1)C(=Cc1cnc[nH]1)C(=O)N2	49.2
N#CC(C#N)=Cc1ccc([N+](=O)[O-])c(O)c1 [Tyrphostin AG 126]	111
CP(=O)([O-])C1=CC[NH2+]CC1	98.6
O=C(O)CC[N+](=O)[O-] [3-Nitropropionic acid]	109
CN(C)Cc1c[nH]c2ccccc12 [Gramine]	99.3
CCN(CCCl)Cc1ccccc1Br.Cl [DSP-4 hydrochloride]	103
NCCN(CCN)N(O)N=O [1,1-bis(2-aminoethyl)-2-hydroxy-3-oxotriazane]	97.5
CCN1CC2(COC)CCC(OC)C34C5CC6C(OC)CC7(OCOC7(C(O)C23)C14)C5C6OC (stereo unspecified) [Delcorine]	105
O=c1[nH]c2ccccc2n1C1CCN(Cc2ccc(-c3nc4cc5[nH]cnc5cc4nc3-c3ccccc3)cc2)CC1 [Akt Inhibitor VIII, Isozyme-Selective, Akti-1/2]	81.2
CC(C)(C)c1cc(C=C(C#N)C#N)cc(C(C)(C)C)c1O [Tyrphostin A9]	47
CN1CC(CO)CC2c3cccc4[nH]cc(c34)CC21 (stereo unspecified) [9,10-Dihydrolysergol]	98.2
